The results in this text go back to PubChem BioAssay.

Active and inactive are the calls of the source.

One assay addresses Albumin (Bos taurus) (UniProt P02769). The assay can be described thus: bovine serum albumin binders on microarray, profiling panel, artefact control for SMM control protein annotation, biochemical, small-molecule microarray, Alexa647 label, 635/667 nm fluorescence (AID 1118).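 Also: score merges 667 nm emission intensity and signal-to-noise per printed compound spot.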 As to conditions: BSA-A647 binding, fluorescence 635 nm, higher = more signal.
Assay [1] is described as follows: small-molecule microarray binders of probe aXIP, primary screen, biochemical, NeuroSMM set, 635/667 nm fluorescence (AID 1119).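 Also: probe is the protein aXip251-270 applied at 1 µg/mL to compound-printed slides; binding of probe to printed compounds measured as 667 nm fluorescence plus signal to noise.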 As to conditions: higher = more signal, called active from +8 up or from −8 down.
The nature of assay [2]: small-molecule binders of probe aNOTCH3, primary screen, biochemical, small-molecule microarray, 635/667 nm fluorescence (AID 1120).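 Also: probe is a biotin-tagged antibody raised against NOTCH3 rather than NOTCH3 protein; score merges spot fluorescence near 667 nm with spot signal to noise.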 As to conditions: higher = more signal.
Assay [3] is described as follows: small-molecule binders of probe aNOTCH2, primary screen, biochemical, small-molecule microarray, 635/667 nm fluorescence (AID 1121).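 Also: score merges feature fluorescence read at 667 nm with its signal to noise.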 As to conditions: higher = more signal.
Assay [4] concerns the target Carbonic anhydrase 2 (Homo sapiens) (UniProt P00918). The assay can be described thus: CAII small-molecule binders, profiling panel, biochemical, small-molecule microarray, Alexa647-labelled CAII (AID 1122). Conditions: CAII-A647 binding fluorescence, higher = more signal.
Assay [5] is described as follows: COS7 lysate on small-molecule microarray, probe aHis, 635 nm (AID 1123).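 Also: z-score combines 667nm fluorescence intensity with signal-to-noise per printed compound spot.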 As to conditions: COS7 cell lysate, fluorescence, higher = more signal.
Assay [6] can be described thus: compound binding in COS7 lysate, probe aLAP1, primary screen, cell lysate, small-molecule microarray (AID 1124).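 Also: lysate comes from COS7 cells expressing LAP1 and is applied at 0.3 µg/mL; score merges spot fluorescence near 667 nm with signal-to-noise over triplicate slides.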 Conditions: probe aLAP1, fluorescence, higher = more signal.
In another assay the test system is Sam68 (KHDRBS1). Nature of the assay: Sam68 small-molecule binders, primary screen, biochemical, small-molecule microarray, 635 nm fluorescence (AID 1125).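 Also: score merges 667 nm channel intensity with signal to noise over triplicate slides.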 As to conditions: small-molecule microarray binding, higher = more signal.
Assay [7] deals with Chordin-like protein 2 (CHRDL2). The assay can be described thus: CHRDL2 small-molecule binders, primary screen, biochemical, small-molecule microarray, 635 nm fluorescence (AID 1126).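 Also: printed compound slides probed with Chrdl2 protein at 4 µg/mL for 1 h at 4 C; score merges 667 nm emission intensity with signal to noise over three replicate slides.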 Conditions: small-molecule microarray binding, fluorescence 635 nm; higher = more signal.
In assay [8] the target is Concanavalin-A (Canavalia ensiformis) (UniProt P02866). Nature of the assay: ConA small-molecule binders, primary screen, artefact control for SMM control protein annotation, biochemical, small-molecule microarray, Alexa647 label, 635 nm (AID 1127).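 Also: z combines 667 nm emission intensity with signal-to-noise across three replicate slides.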 As to conditions: ConA-A647 binding fluorescence, higher = more signal.
Chain of Concanavalin-A (Canavalia ensiformis) (P02866 whole entry, looked up): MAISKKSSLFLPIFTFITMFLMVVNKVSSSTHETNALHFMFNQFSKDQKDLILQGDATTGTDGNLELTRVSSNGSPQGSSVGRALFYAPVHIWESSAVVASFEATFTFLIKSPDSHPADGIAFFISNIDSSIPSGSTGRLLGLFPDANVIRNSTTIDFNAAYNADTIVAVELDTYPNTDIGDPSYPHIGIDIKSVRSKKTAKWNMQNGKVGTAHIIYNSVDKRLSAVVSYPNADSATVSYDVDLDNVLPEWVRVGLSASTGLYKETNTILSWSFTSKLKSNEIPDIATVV
Assay [9] is described as follows: anti-His antibody binders, primary screen, artefact control for SMM control protein annotation, biochemical, small-molecule microarray, 635 nm fluorescence (AID 1128).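 Also: score merges feature fluorescence with signal-to-noise for each printed compound spot.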 As to conditions: anti-His Alexa647 antibody binding, higher = more signal.
For assay [10], the system named is Human papillomavirus type 1a E7 protein (residues 1-88). Nature of the assay: HPV1a E7 small-molecule binders, primary screen, biochemical, small-molecule microarray, residues 1-88, 635 nm (AID 1129). As to conditions: small-molecule microarray binding, fluorescence 635 nm; higher = more signal.
For assay [11], the target named is Focal adhesion kinase 1 (Homo sapiens) (UniProt Q05397). The assay can be described thus: small-molecule microarray binders of FAK, primary screen, biochemical, 635/667 nm fluorescence, BSA, DTT (AID 1130).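 Also: composite of spot emission at 667 nm and signal to noise over triplicate slides.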 Conditions: PTK2 binding, 635 nm fluorescence, higher = more signal.
Chain of Focal adhesion kinase 1 (Homo sapiens) (Q05397 whole entry, looked up): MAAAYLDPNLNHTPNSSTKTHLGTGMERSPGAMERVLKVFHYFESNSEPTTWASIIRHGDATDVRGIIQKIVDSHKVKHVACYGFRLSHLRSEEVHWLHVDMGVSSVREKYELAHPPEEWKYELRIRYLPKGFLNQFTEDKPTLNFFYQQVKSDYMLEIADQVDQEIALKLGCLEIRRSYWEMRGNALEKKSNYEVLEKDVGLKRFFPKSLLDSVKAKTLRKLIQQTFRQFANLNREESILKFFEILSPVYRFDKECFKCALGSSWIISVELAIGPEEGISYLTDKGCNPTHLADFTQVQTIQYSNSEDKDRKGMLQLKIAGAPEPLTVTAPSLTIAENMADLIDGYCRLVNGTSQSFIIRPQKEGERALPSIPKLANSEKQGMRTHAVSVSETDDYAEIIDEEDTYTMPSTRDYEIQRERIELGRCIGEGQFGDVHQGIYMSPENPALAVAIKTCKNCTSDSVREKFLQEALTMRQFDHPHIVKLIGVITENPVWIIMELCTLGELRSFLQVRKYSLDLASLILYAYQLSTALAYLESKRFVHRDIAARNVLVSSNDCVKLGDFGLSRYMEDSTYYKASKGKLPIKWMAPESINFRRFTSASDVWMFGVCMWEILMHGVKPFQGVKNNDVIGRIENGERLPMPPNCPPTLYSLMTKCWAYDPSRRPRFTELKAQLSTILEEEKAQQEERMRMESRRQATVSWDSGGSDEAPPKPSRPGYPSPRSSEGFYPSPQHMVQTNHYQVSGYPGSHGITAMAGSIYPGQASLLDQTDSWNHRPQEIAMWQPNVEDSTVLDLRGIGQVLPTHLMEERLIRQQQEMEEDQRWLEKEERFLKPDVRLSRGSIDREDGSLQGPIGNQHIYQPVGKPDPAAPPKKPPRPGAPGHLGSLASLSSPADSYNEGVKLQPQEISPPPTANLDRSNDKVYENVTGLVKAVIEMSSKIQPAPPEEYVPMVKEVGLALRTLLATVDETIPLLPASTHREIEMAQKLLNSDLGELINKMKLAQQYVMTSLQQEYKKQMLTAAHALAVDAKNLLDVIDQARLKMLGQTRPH
For assay [12], the system named is Fibrinogen (Alexa647-labelled). Nature of the assay: fibrinogen binders on compound microarrays, profiling panel, artefact control for SMM control-protein annotation, biochemical, small-molecule microarray, 635/667 nm fluorescence (AID 1131).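 Also: z-score merges 667 nm fluorescence with per-spot signal-to-noise over triplicate slides.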 Conditions: fibrinogen-A647 binding fluorescence, higher = more signal.
Assay [13] concerns the target Follistatin (Homo sapiens) (UniProt P19883). Nature of the assay: follistatin binders on small-molecule microarrays, primary screen, biochemical, small-molecule microarray, 635/667 nm fluorescence (AID 1132). As to conditions: FST binding, 635 nm fluorescence, higher = more signal.
The target of assay [14] is Fibroblast growth factor 2 (Homo sapiens) (UniProt P09038). The assay can be described thus: FGF2 binders on small-molecule microarrays, primary screen, biochemical, small-molecule microarray, 635/667 nm fluorescence (AID 1133). As to conditions: small-molecule microarray binding, FGF2, fluorescence 635/667; higher = more signal.
Chain of Fibroblast growth factor 2 (Homo sapiens) (P09038 whole entry, looked up): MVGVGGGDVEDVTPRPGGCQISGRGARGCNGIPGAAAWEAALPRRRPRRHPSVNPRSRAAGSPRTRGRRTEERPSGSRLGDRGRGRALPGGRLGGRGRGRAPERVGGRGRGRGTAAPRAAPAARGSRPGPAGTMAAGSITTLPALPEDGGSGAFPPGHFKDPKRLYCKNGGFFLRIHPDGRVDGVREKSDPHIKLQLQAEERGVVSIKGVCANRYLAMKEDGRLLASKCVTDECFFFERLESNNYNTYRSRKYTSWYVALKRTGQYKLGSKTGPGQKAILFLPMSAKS
A short description of assay [15]: mitochondrial membrane potential change in A549 cells, profiling panel, cell-based, JC-1 fluorescence, basal, 24 h, 100 nL (AID 1138).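 Also: A549 lung adenocarcinoma cells under basal conditions with no added stimulus; test concentration not given here.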 As to conditions: higher = more signal.
A further assay concerns Lefty1. The assay can be described thus: Lefty1 binders on small-molecule microarrays, primary screen, biochemical, small-molecule microarray, 635/667 nm fluorescence (AID 1139). As to conditions: small-molecule microarray binding, fluorescence 635/667; higher = more signal.
For assay [16], the system named is wheat germ agglutinin (Triticum aestivum), Alexa647-labelled. Nature of the assay: wheat germ agglutinin binders on compound microarrays, profiling panel, artefact control for SMM control-protein annotation, biochemical, small-molecule microarray, 635/667 nm fluorescence (AID 1140).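 Also: score merges 667 nm feature emission with signal to noise over triplicate slides.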 Conditions: WGA-A647 binding, 635 nm fluorescence, higher = more signal.
The target of assay [17] is Luciferin 4-monooxygenase (Photinus pyralis) (UniProt P08659). Nature of the assay: firefly luciferase enzyme inhibitors, primary screen, biochemical, luminescence, purified enzyme, 2006 set (AID 1141).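 Also: cell-free assay with purified firefly luciferase at 100 ng per well in PBS; test concentration not given here.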 As to conditions: SteadyGlo luminescence, 30 min, higher = more signal, called active from +8 up or from −8 down.
Chain of Luciferin 4-monooxygenase (Photinus pyralis) (P08659 whole entry, looked up): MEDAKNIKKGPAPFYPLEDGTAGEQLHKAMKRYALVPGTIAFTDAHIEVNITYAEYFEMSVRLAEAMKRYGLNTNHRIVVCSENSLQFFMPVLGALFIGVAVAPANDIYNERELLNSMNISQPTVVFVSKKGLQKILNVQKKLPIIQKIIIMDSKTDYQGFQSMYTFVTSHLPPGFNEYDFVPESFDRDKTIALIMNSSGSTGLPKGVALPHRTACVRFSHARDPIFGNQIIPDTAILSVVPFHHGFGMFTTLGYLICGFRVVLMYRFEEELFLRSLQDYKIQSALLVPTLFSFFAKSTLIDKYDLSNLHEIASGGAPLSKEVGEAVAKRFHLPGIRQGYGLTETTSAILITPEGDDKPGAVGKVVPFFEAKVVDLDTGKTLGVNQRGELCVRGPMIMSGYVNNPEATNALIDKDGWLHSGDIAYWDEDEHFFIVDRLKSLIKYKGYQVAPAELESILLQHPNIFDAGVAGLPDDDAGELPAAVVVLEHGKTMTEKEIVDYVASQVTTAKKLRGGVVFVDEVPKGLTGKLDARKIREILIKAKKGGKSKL

Chain of Albumin (Bos taurus) (P02769 whole entry, looked up): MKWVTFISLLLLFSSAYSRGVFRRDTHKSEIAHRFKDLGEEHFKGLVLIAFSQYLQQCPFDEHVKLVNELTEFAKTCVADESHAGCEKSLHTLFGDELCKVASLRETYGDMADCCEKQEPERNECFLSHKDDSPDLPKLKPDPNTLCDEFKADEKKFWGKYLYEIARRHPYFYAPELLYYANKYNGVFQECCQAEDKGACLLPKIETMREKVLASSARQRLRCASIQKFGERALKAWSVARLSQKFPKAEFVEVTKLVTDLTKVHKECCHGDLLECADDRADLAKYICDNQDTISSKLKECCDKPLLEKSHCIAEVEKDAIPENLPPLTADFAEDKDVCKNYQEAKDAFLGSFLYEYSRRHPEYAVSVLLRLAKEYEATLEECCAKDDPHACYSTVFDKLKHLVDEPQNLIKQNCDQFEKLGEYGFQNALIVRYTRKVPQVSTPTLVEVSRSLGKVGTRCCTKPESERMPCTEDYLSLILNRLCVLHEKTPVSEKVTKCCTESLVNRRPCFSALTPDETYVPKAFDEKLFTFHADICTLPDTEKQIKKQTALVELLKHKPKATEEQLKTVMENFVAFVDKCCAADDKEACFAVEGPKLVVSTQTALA
Chain of Follistatin (Homo sapiens) (P19883 whole entry, looked up): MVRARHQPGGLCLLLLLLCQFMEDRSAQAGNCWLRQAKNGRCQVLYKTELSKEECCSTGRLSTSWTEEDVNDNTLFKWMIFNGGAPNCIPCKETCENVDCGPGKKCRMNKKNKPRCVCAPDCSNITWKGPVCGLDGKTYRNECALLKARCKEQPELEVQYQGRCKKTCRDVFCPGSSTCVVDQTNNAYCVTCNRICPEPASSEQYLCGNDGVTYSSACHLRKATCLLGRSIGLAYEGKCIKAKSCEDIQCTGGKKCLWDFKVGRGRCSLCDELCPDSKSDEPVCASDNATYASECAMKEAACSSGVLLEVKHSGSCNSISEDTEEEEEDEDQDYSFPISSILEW

Consider `C#C[C@@H](CC)O[Si](C#Cc1ccc(Oc2ccccc2)cc1)(C(C)C)C(C)C`, for which the composite z-score with Albumin (Bos taurus) was -0.109; in assay [2], 0.122; in assay [3], -0.11; in [4], 0.535; in assay [5] it was 0.476; in assay [6], 0.339. Further, the composite z-score in the assay with Sam68 (KHDRBS1) was 1.3; in [7] it was 0.234; in assay [8] it was 0.218; in [9] it was 0.491; in [10] it was 0.649; in assay [11], -0.0378. In addition, the composite z-score in assay [12] came to 0.15; in assay [13], 0.395; in assay [14], 0.307; in the assay on Lefty1, 0.63; in assay [16] it was 0.299. Besides, the composite Z-score in assay [1] is 0.317 (inactive). The z-score in assay [15] is -1.81; in [17], 0.0007 (inactive).
`COc1ccc(O[C@@H]2[C@H](O)CO[C@H]2C=CC#Cc2ccccc2)cc1`: the composite z-score with Albumin (Bos taurus) is -0.0002; in assay [2], -0.166; in assay [3] it was -0.171; in assay [4], 0.177; in assay [5], 0.297; in assay [6], 0.0594. The composite z-score with Sam68 (KHDRBS1) is -0.016; in [7] it was 0.229; in [8] it was -0.301; in assay [9] it was 1.1; in assay [10], -0.253; in assay [11], -0.267. The composite z-score was 0.73 in assay [12]; 0.356 in [13]; 0.341 in assay [14]; 0.407 with Lefty1; 0.535 in assay [16]. In addition, the composite Z-score in [1] is 0.497 (inactive). Besides, the results for the z-score in assay [15] and in assay [17] were -0.0963 and -0.391 (inactive), respectively.
`COc1cccc([C@@H]2Oc3ccc(Br)cc3C(=O)[C@H]2O)c1`: the composite z-score in the assay with Albumin (Bos taurus) was 0.705; in assay [2] it was -0.0111; in assay [3] it was -0.084; in assay [4], 0.439; in [5], 0.599; in [6], 0.214. Besides, the composite z-score in the assay with Sam68 (KHDRBS1) is 0.26; in assay [7], 0.432; in assay [8], 1.11; in assay [9], 0.26; in assay [10] it was 0.615; in [11] it was 0.586. Further, the composite z-score amounted to 0.946 in [12]; 0.453 in [13]; 0.267 in assay [14]; 0.732 with Lefty1; 0.282 in assay [16]. In [1], the composite Z-score was 0.38 (inactive). Besides, the z-score in assay [15] was 1.08; in assay [17], -3.5 (inactive).
For `COC(=O)c1c(CC[C@@H](CO)NC(=O)N[C@H](Cc2ccccc2)Cn2cc(-c3ccccc3N)nn2)oc(C(C)=O)c1C(=O)OC`, the composite z-score with Albumin (Bos taurus) worked out at 0.484; in [2] it was 0.237; in [3] it was 0.115; in assay [4], 0.0874; in [5] it was 1.31; in assay [6] it was 0.481. The composite z-score in the assay on Sam68 (KHDRBS1) is 0.938; in assay [7], 0.509; in assay [8] it was -0.0831; in [9], 1.35; in assay [10] it was 1.17; in assay [11], -0.422. Moreover, the composite z-score in assay [12] turned out to be 0.323; in assay [13], 0.629; in assay [14], 0.237; with Lefty1, 0.348; in [16] it was 1.14. Besides, the composite Z-score in assay [1] was -0.202 (inactive). Further, the figures for the z-score in assay [15] and in assay [17] were 0.34 and -0.197 (inactive), respectively.
Regarding `O=C1NC(=O)C2C1C=CC(C(O)Cc1ccccc1)N2Nc1ccccn1` (stereo not given), the composite z-score was 0.461 with Albumin (Bos taurus); -0.0311 in assay [2]; -0.0079 in assay [3]; 0.865 in assay [4]; 1.87 in assay [5]; 0.12 in assay [6]. The composite z-score in the assay with Sam68 (KHDRBS1) was found to be 0.322; in assay [7], 0.313; in assay [8], 0.77; in assay [9] it was 0.596; in [10], 0.45; in assay [11] it was 0.116. The composite z-score was 0.353 in assay [12]; 0.194 in assay [13]; 0.512 in [14]; -0.174 in the assay with Lefty1; 0.639 in assay [16]. In addition, the composite Z-score in assay [1] is -0.0126 (inactive). Further, the z-score in assay [15] is 1.78; in assay [17] it was -0.523 (inactive).
For `CC(=O)C[C@H](O)[C@@H](NC(=O)OC(C)(C)C)C(C)C`, the composite z-score with Albumin (Bos taurus) was -0.587; in [2] it was -0.0903; in [3] it was -0.14; in assay [4], -0.424; in assay [5], -0.336; in assay [6], -0.286. Moreover, the composite z-score was -1.8 in the assay with Sam68 (KHDRBS1); -0.405 in assay [7]; -0.385 in [8]; -0.0599 in assay [9]; -1.54 in [10]; -0.352 in [11]. Moreover, the composite z-score in [12] is -0.454; in assay [13], -0.118; in assay [14] it was -0.312; in the assay with Lefty1, 0.304; in assay [16], -0.644. The composite Z-score in assay [1] is -0.24 (inactive). Further, the figures for the z-score in assay [15] and in assay [17] were -0.824 and 0.364 (inactive), respectively.
